For 38 compounds, AC50 results are on record in PubChem BioAssay AID504727 (Broad Institute, 2011).

Molecules are shown by their SMILES. Calls of active or inactive are those of the source.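 Rule for the calls: active = fitted half-maximal concentration AC50 at or below ten times the highest valid tested dose, with signal falling as DNA is displaced (actives reach about 34 µM in these data); inconclusive = flat fit at moderate signal loss, or poor fit quality; inactive = the rest, including signal rising instead of falling.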

The test is described as follows: DNA intercalators displacing acridine orange, dose response, artefact control for KSHV LANA DNA-binding inhibitor project, biochemical, fluorescence polarization, cherry-picked samples, set 2 (AID 504727). The settings on record: AC50: Acridine orange-DNA displacement; series mostly up to 35 µM.
`CCN(C(=O)c1cccc(S(=O)(=O)N2CCc3ccccc32)c1)C1CCS(=O)(=O)C1` (stereo not drawn): the AC50 result was “inactive”.

`CCCc1cc(C(=O)Nc2ccc(C(=O)c3ccc(C)cc3)cc2)n(C)n1`: the AC50 entry was “inactive”.

As for `O=C(CN(Cc1ccccc1F)C(=O)c1csnn1)NCc1ccc2c(c1)OCO2`, the AC50 entry is “inactive”.

Consider `CC(/C=C1\SC(=S)N(CCCC(=O)Nc2ccc(C(=O)O)cc2)C1=O)=C\c1ccccc1`, for which the AC50 entry was “inactive”.

As to `Cc1cc(C)n(CC(=O)NNC(=O)CC(C)c2ccccc2)n1` (stereo not drawn), the AC50 entry is “inactive”.

Take `Cc1cc(=O)c2c([nH]1)c(C)cc1[nH]c(C)c(C)c12`: the AC50 result is “inactive”.

As for `COc1cccc2c1C(=O)c1c(O)c3c(c(O)c1C2=O)C[C@@](O)(C(C)=O)C[C@@H]3O[C@H]1C[C@H](N)[C@H](O)[C@H](C)O1`, the AC50 was 1.89 µM (active).

Take `CC1=NN(c2cccc(C(=O)O)c2)C(=O)/C1=C\C=C\c1ccco1`: the AC50 entry was “inactive”.

Turning to `COc1ccc(-c2cnc3n2CCCCC3)cc1`, the AC50 result is “inactive”.

As for `COc1cccc2c1NC(C(=O)O)C1CC=CC21` (stereo not drawn), the AC50 result was “inactive”.

For the compound `CCOc1ccc(C(C)NC(=O)c2ccccc2OCc2c(C)noc2C)cc1OCC` (stereo not drawn), the AC50 result was “inactive”.

Regarding `Nc1cccc(N2C(=O)c3cccc4c(N)ccc(c34)C2=O)c1`, the half-maximal activity concentration (AC50) is 5.76 µM (active).

In the case of `Cc1cccc(N2C(=O)c3cccc4c(N(C)CCO)ccc(c34)C2=O)c1`, the AC50 entry is “inactive”.

Turning to `CCN(C(=O)COC(=O)CCCOc1ccc(Cl)cc1C)c1c(N)n(Cc2ccccc2)c(=O)[nH]c1=O`, the AC50 result is “inactive”.

Regarding `CCOc1ccc(Nc2ccc(N)c(S(=O)(=O)O)c2)cc1`, the AC50 result is “inactive”.

As to `O=C(COc1ccccc1Cc1ccccc1)NCCCN1CCOCC1`, the AC50 was 33.9 µM (active).

Regarding `O=C(O)c1cccc(-n2cccc2/C=C/[N+](=O)[O-])c1`, the AC50 entry is “inactive”.

Turning to `O=C(CCCN1C(=O)/C(=C\c2ccco2)SC1=S)Nc1ccc(O)cc1C(=O)O`, the AC50 result is “inactive”.

On to `O=C(O)c1cccc(NC2=Nc3cccc4cccc2c34)c1`, for which the AC50 entry was “inactive”.

In the case of `Cc1cc(C)nc(SCC(=O)N/N=C/c2cc(C)n(-c3ccccc3C)c2C)n1`, the AC50 entry is “inactive”.

For the compound `O=C(O)C1Nc2ccc(Br)cc2C2C=CCC12` (stereo not drawn), the AC50 entry is “inactive”.

On to `CCN(CC)C(=S)SC1CCCCN(C(=O)c2ccccc2)C1=O` (stereo not drawn), for which the AC50 result is “inactive”.

For the compound `O=C(NC1(O)C(=O)c2ccccc2C1=O)c1c(Cl)cccc1Cl`, the AC50 result is “inactive”.

With `COc1ccc(Cn2nnc3c(=O)[nH]c(C4CCCN(C(=O)c5ccccc5)C4)nc32)cc1` (stereo not drawn), the AC50 result is “inactive”.

Turning to `O=C(N/N=C/c1ccc(N2CCOCC2)cc1)c1ccccn1`, the AC50 entry was “inactive”.

For `CCCCn1c(=O)[nH]c2nc3cc(N)ccc3nc2c1=O`, the AC50 was 3.75 µM (active).

Regarding `CC(=O)Nc1ccc(S(=O)(=O)Nc2nc3ccccc3nc2Nc2ccc(C(=O)O)c(O)c2)cc1`, the AC50 entry was “inactive”.

On to `COC(=O)c1ccc(OCC(O)CN2CCC(C)CC2)cc1` (stereo not drawn), for which the AC50 result is “inactive”.

As to `CC1(C)CCCN(C(=O)c2coc(=O)c(Br)c2)C1`, the AC50 entry was “inactive”.

As for `COc1cccc(OC)c1C(=O)Nc1cc(C)on1`, the AC50 entry is “inactive”.

`O=c1[nH]c(=S)[nH]c2c1C(c1ccc(Br)cc1)c1c([nH]c(=S)[nH]c1=O)O2`: the AC50 result is “inactive”.

`COc1ccc(-c2csc(NC(=O)CSc3nc(C)nc4sc(C(=O)O)c(C)c34)n2)cc1`: the AC50 entry is “inactive”.

Regarding `CN(C)CCNc1ccc2ncn3c4ccc(O)cc4c(=O)c1c23`, the concentration at half-maximal activity (AC50) was 8.68 µM (active).

Regarding `CCOC(=O)c1cnc(SC)nc1Sc1ccc(Cl)cc1Cl`, the AC50 result was “inactive”.

In the case of `Cc1cccc(NC(=O)CN2C(=O)NC(C)(c3ccc4ccccc4c3)C2=O)n1` (stereo not drawn), the AC50 entry is “inactive”.

`O=C(Cn1c2ccccc2c2nc3n(c(=O)c21)CCS3)Nc1ccccc1C(F)(F)F`: the AC50 entry was “inactive”.

Turning to `O=C(Cn1nc(Cc2ccncc2)c2ccccc2c1=O)N1CCN(C(=O)c2ccco2)CC1`, the AC50 is 4.26 µM (active).

As to `O=C1CCN2C=Nc3cccc4ccc1c2c34`, the AC50 is 2.29 µM (active).
